We go through 40 compounds from PubChem BioAssay (NCI).

The panel holds about 83,000 compounds, 20% with a hit somewhere; the sample as a whole holds those more often.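 Values shown are percent growth following 48 h exposure of cells in 96-well plates to a single concentration of compound; below 10 was considered active.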 Active and inactive are the calls of the source.

The assay has as its system HL-60(TB) leukemia. Briefly: NCI-60 one-dose screen, 48 h (100 = growth as untreated, 0 = no growth, -100 = all killed). Particulars: 10 µM unless noted.
Consider `COc1ccc2c(c1)CCc1[nH]nc(-c3cc(OC)c(OC)c(OC)c3)c1-2`, for which the growth was -20.4% (active).

Regarding `CCOc1ccc2c(c1)/C(=C\C=C\C1CC(C)C3CC(OCC)CCC3N1CC)CC(C)N2CC` (stereo not given), the growth was -35.7% (active). In the case of `CCN1CCN(c2ccc(Nc3cc(-c4cccnc4Nc4c(Cl)c(OC)cc(OC)c4Cl)ncn3)cc2)CC1`, the growth was 56% (inactive). For `O=C1/C(=C/c2ccc(F)cc2)CN(C(=O)CCN2CCC(=NO)CC2)C/C1=C\c1ccc(F)cc1`, the growth was -8.33% (active). Consider `COc1ccc(S(=O)(=O)n2cc(C3OC(c4cc(OC)c(OC)c(OC)c4)=NN3C(C)=O)c3ccccc32)cc1OC` (stereo not given), for which the growth was 111% (inactive). In the case of `N#C/C(=C\c1ccc(Cl)cc1)n1nnc2cc(F)c(F)cc21`, the growth is -19.4% (active). The value for `Nc1ccc(S(=O)(=O)c2ccc(NO)cc2)cc1` was 107% (inactive); that for `CCCCNC(=O)c1cc(NCc2cc(O)ccc2O)ccc1O` was 3.56% (active); that for `O=C1CCC(=O)CC1` was 97.7% (inactive). To `COc1ccc(-c2cc(/C=C/C(=O)c3ccc(N)cc3)[nH]n2)cc1OC` belongs 20.1% (inactive); to `O=C(O)CCCn1c(SCc2c(Cl)cccc2Cl)nc2ccsc2c1=O`, -4.86% (active). `CN(C)CCC(=O)C1CC1`: the growth is 93.9% (inactive).

For the compound `CCN(CC)S(=O)(=O)c1ccc(NC(=O)CSc2nnc(C)n2-c2ccccc2)cc1`, the growth is 132% (inactive). `Clc1cccc(-c2nc(-c3cccs3)no2)c1`: the growth is 98.4% (inactive).

With `O=C1C=CC2(NN=C(c3ccccc3)N2c2ccc(Cl)cc2)c2cccc(O)c21` (stereo not given), the growth was 23.5% (inactive). To `OC1CCCc2ccccc21` (stereo not given) belongs 98.4% (inactive); to `CCOc1cccc(C2CC(=O)Nc3cc4c(cc32)OCO4)c1` (stereo not given), 90.7% (inactive); to `Nc1nc(N)c2c(n1)NC(c1ccc(F)cc1)C1CCc3ccccc3C1=N2` (stereo not given), 16.5% (inactive). Turning to `CCOC(=O)c1c(C)nc2c(c1N)C(=O)C(=O)N2Cc1ccc(C(F)(F)F)cc1`, the growth is 43.5% (inactive).

For `COc1ccc(/C=C/c2cccc[n+]2C)cc1`, the growth was 105% (inactive). The value for `c1ccc(Cn2cc3c(c2)-c2nc(Nc4ccccc4)ncc2CC3)cc1` was 79.4% [100 µM] (inactive). As for `Cc1ccc(/C(CS(=O)(=O)c2ccc(C)cc2)=N\O)cc1`, the growth is 99% (inactive). `C#CCn1c(C)cc(C)c(C#N)c1=O`: the growth was 101% (inactive).

For `c1ccc(Nc2nc(-c3ccccn3)cs2)nc1`, the growth was 1.61% (active). For the compound `Cc1ccc(NS(=O)(=O)c2ccc(-c3cnc(C4CC4)o3)cc2)cc1`, the growth was 24.3% (inactive). To `CCCCCCCC/C=C\CCCCCCCCOc1ccccc1CC(=O)NCC[N+]1(C)CCCCC1` belongs -19.6% (active); to `O=C1OCC2=C1C(c1ccc(Cl)c(Cl)c1)c1cc3c(cc1N2CCO)OCCO3` (stereo not given), -18.9% (active); to `Cc1cc2c3ccc(C)[n+](C)c3ccc2n1C`, -5.59% (active).

Turning to `O=C(CC12CC3CC(CC(C3)C1)C2)NCCOCCOCCOCCNC(=O)c1cc2c(o1)C(=O)c1ccccc1C2=O`, the growth was -7.22% (active). With `O=c1[nH]c(=O)c2[nH]c(=O)[nH]c2[nH]1`, the growth was 100% (inactive). In the case of `Nc1ccccc1NC(=O)c1ccc(CSc2nc(N3CCOCC3)c3cccn3n2)cc1`, the growth was -19.4% (active). In the case of `O=C(O)[C@@H]1[C@H]2C[C@H]3c4[nH]c5ccccc5c4CCN3C[C@@H]2CC[C@@H]1O`, the growth was 128% (inactive).

With `CN(C)CCOc1ccc2c(c1)C(=O)/C(=C\c1ncc([N+](=O)[O-])n1C)C2`, the growth is -51.8% (active). Turning to `C[C@H](C(=O)Nc1ccc(S(N)(=O)=O)cc1)S(=O)(=O)c1ccccc1`, the growth was 101% (inactive). To `COc1c(C(=O)/C=C/c2ccc(C)o2)c(O)cc2occc12` belongs 44.6% (inactive); to `CCOC(=O)/C=C/C(=O)[C@H](CC(C)C)NC(=O)[C@H](Cc1ccccc1)NC(=O)OCc1ccccc1`, 25.9% (inactive); to `COc1ccc(/C(C)=C(\c2ccc(Cl)cc2)c2ccc(OCCCN(C)C)cc2)cc1F`, 66.2% (inactive).

`CCOC(=O)c1cc(C(=O)c2ccc(O)c(O)c2)n2ccc(-c3ccn4c(C(=O)c5ccc(O)c(O)c5)cc(C(=O)OCC)c4c3)cc12`: the growth is 73.8% (inactive). The value for `Cc1ccc(NSc2ccccc2[N+](=O)[O-])cc1` was -6.97% (active); that for `CCOC(=O)c1[nH]c(C)c(C(C)=O)c1C` was 102% (inactive).
